From PubChem BioAssay AID2391 (Southern Research Specialized Biocontainment Screening …, 2010)
Out of some 310,000 compounds screened, about 410 (0.13%) were called active. Another 2% or so got no clear call; they are omitted. How the calls were made is not given here. Not all results are given here. Results with a measured potency or affinity are listed apart.

test: inhibition of RSV-induced cytopathic effect – HEp-2 cells, primary 10 µM value included (AID 2391); conditions: at 10 µM, stronger effect = higher value

CPE inhibition, inactive:
CC(C)CNC(=O)c1cccc(NC(=O)Cc2ccc(Br)cc2)c1 15.3%
CC(=O)/C(C#N)=C1\NC(=O)C(Cc2ccc(C)c(Cl)c2)S1 (configuration not stated) 15%
CC(=O)/C(C#N)=C1\NC(=O)C(Cc2cc(Cl)ccc2Cl)S1 (configuration not stated) 14%
CC(=O)/C(C#N)=C1\NC(=O)C(Cc2ccc(F)cc2)S1 (configuration not stated) 12.6%
CCc1ccc(CC2S/C(=C(\C#N)C(C)=O)NC2=O)cc1 (configuration not stated) 6.6%
CC1CCCN(c2nc3c(c(=O)n(C)c(=O)n3C)n2CCSc2nc3ccccc3o2)C1 (configuration not stated) 1.2%
COc1ccccc1NC(=O)C(=O)NCC1COc2ccccc2O1 (configuration not stated) 5.12%
NS(=O)(=O)c1ccc(CCNC(=O)CSc2nc3ccccc3c(=O)n2CCC(=O)N2CCCCC2)cc1 0.56%
Cc1cc(=O)[nH]c(-c2ccccc2O)n1 0.17%
c1ccc(-c2nc(-c3cccs3)[nH]c2-c2ccccc2)cc1 1.1%
c1csc(-c2nc3ccccc3[nH]2)c1 4.14%
Cn1c(=O)c2[nH]c(-c3ccccc3O)nc2n(C)c1=O 9.42%
O=S(=O)(NC(=NCc1ccccc1)c1ccccc1F)c1ccccc1 0.88%
COc1ccc(CNC(=O)CN(Cc2ccc(F)cc2)C(=O)CCC(=O)Nc2nccs2)cc1 0.79%
CC(OC(=O)c1cccc([N+](=O)[O-])c1)C(=O)NCc1ccc2c(c1)OCO2 (configuration not stated) 2.66%
COCc1cc(C)nc(NC2CC(C)(C)NC(C)(C)C2)c1C#N -1.99%
CCn1c2ccccc2c2nnc(SCC(=O)Nc3c(C)n(C)n(-c4ccccc4)c3=O)nc21 17.8%
C=CCn1c2ccccc2c2nnc(SCc3ccc4nonc4c3)nc21 3.57%
CCCn1c2ccccc2c2nnc(SCC(=O)Nc3cc(C)on3)nc21 1.54%
Cn1c2ccccc2c2nnc(SCc3ccc4nonc4c3)nc21 -0.67%
Nc1nnc(COc2cccc(C(F)(F)F)c2)s1 1.04%
COC(=O)c1ccc(C(=O)OC)c(NC(=O)C2CC2)c1 1.03%
COc1ccc2cc(CN(CCCN3CCOCC3)Cc3nnnn3C3CCCC3)c(=O)[nH]c2c1 -0.3%
CCOc1ccccc1N(CC)C(=O)c1ccc2c(=O)n3c(nc2c1)CCCCC3 4.24%
Cc1c(Cl)ccc2c1NC(=O)C21NC(CCC(N)=O)[C@H]2C(=O)N(c3ccc(Cl)cc3)C(=O)[C@H]21 (some centres not stated) 2.04%
C[N+](C)(C)CC/C=C1/c2ccccc2CSc2ccccc21 -0.47%
Cc1ccc(/C(=N\O)c2oc3c(C)c4oc(=O)cc(C)c4cc3c2C)cc1 -1.6%
C/C(=N\O)c1oc2ccc3c(C)cc(=O)oc3c2c1C 21.3%
CCC(Cc1ccccc1)NC(=O)C1CC1 (configuration not stated) -0.41%
O=[N+]([O-])c1ccc(CN2CCN(c3ccc([N+](=O)[O-])cc3)CC2)cc1 8.04%
COc1ccc(CNC(=S)NCc2ccc(OC(C)C)cc2)cc1 3.45%
CC(C)c1ccc(Nc2ncccc2C(=O)O)cc1 10.4%
COc1ccc(Nc2ncccc2C(=O)O)cc1 -0.34%
CCOC(=O)c1c(C)nc2c(c1C)/C(=N/O)CC(C)(C)C2 5.56%
COc1ccccc1CNC(=O)c1ccc(CS(=O)Cc2cccc(Cl)c2)o1 (configuration not stated) 4.42%
Cc1nn(-c2ccc([N+](=O)[O-])cc2)c2c1C(c1ccc(OC(F)F)cc1)N1C(=N2)C(=O)Nc2ccccc21 (configuration not stated) 6.37%
Cc1ccc(C2c3c(C)nn(-c4ccc([N+](=O)[O-])cc4)c3N=C3C(=O)Nc4ccccc4N32)cc1 (configuration not stated) 3.63%
O=C(c1ccc(F)cc1)C1CCN(C(=S)Nc2ccccc2Cl)CC1 2.44%
Cc1nn(Cc2ccc(Cl)cc2)c(C)c1NC(=O)c1cc(C(C)C)on1 7.7%
Cc1cc(C(=O)Nc2c(C)nn(Cc3c(Cl)cccc3Cl)c2C)no1 -0.07%
Cc1cc(C)n2nc(C(=O)N/N=C/c3c4ccccc4cc4ccccc34)nc2n1 3.03%
CCCCN(CC)Cc1c(C)[nH]c2c(ccc3ccccc32)c1=O 0.96%
COc1ccc(S(=O)(=O)NCc2ccco2)cc1N(C)S(=O)(=O)c1ccccc1 2.02%
Cc1ccccc1-c1nnc2c3ccccc3c(C)nn12 -1.91%
Cc1nn2c(-c3ccccc3)nnc2c2ccccc12 -0.87%
COc1ccc(-c2nnc3c4ccccc4c(C)nn23)cc1 4.75%
COc1ccc(S(=O)(=O)NCc2ccco2)cc1NC(=O)c1ccccc1 3.54%
COc1ccc(S(N)(=O)=O)cc1-c1nnc2c3ccccc3c(C)nn12 6.57%
Cc1ccc(N2C(=O)c3ccc(N)cc3C2=O)cc1 1%
COc1cc(SC)ccc1C(=O)Nc1ccc2c(c1)OCCO2 49.8%
CC(=O)Nc1ccc(OCC(O)Cn2nc(C)nc2C)cc1 (configuration not stated) -1.49%
COc1ccc(CN(C(=O)c2oc3cc(C)c(C)cc3c2C)C2CCS(=O)(=O)C2)cc1OC (configuration not stated) 5.1%
Cc1ccc(Cl)cc1NS(=O)(=O)c1ccc2oc(=O)ccc2c1 15.7%
O=C(COC(=O)c1ccc(OC(F)F)cc1)NC(=O)NC1CCCC1 2.84%
CC(=O)Nc1ccc(NC(=O)CCn2nnc3ccccc32)cc1 -1.57%
C=CCNC(=O)COC(=O)c1cc(S(=O)(=O)N2CCCCC2)ccc1Cl 0.67%
COc1ccc(-c2cc(C(=O)N3CCCC3)c3ccccc3n2)cc1 3%
COc1ccc(-c2cc(C(=O)O)c3ccccc3n2)c(OC)c1 0.21%
O=C(O)c1cc(-c2ccc(-c3ccc(F)cc3)o2)nc2ccccc12 7.68%
O=C(O)c1cc(-c2cccs2)nc2ccc(F)cc12 -0.75%
O=S(=O)(c1ccc(C2CCCCC2)cc1)N1CCOCC1 15.3%
O=C(CO/N=C/c1ccccc1)Nc1c(F)c(F)c(F)c(F)c1F 2.75%
COc1ccc(NC(=O)CN(C)C(=O)CCCc2nc3ccccc3s2)cc1 2.07%
Cc1cc(Cl)ccc1OCCCC(=O)N1CCN(C(=O)c2ccco2)CC1 17.5%
Cc1cc(SCC(=O)c2ccccc2)n2ncc(-c3ccccc3)c2n1 4.59%
Cc1ccc2nc(C)cc(SCC(=O)N/N=C/c3ccco3)c2c1 1.6%
COc1ccc(Cn2c(-c3ccccc3C)nc3c(c(=O)c4ccccc4n3C)c2=O)cc1 52.8%
COCCn1c(-c2cccc(Br)c2)nc2c(c(=O)c3ccccc3n2C)c1=O 45.9%
COc1ccc(Cn2c(-c3ccco3)nc3c(c(=O)c4ccccc4n3C)c2=O)cc1 12.4%
COc1ccc(Cn2c(-c3ccc(C)cc3)nc3c(c(=O)c4ccccc4n3C)c2=O)cc1 3.47%
COCCn1c(-c2ccc(Cl)cc2)nc2c(c(=O)c3ccccc3n2C)c1=O 8.68%
Cn1c2ccccc2c(=O)c2c(=O)n(Cc3ccco3)c(-c3ccc(C(C)(C)C)cc3)nc21 6.32%
CCc1nc2sc3ccccc3c(=O)c2c(=O)n1Cc1ccco1 10.5%
CCCCCc1nc2c(c(=O)c3ccccc3n2C)c(=O)n1Cc1ccc(OC)cc1 56.9%
COc1ccc(N2CCN(CCNS(=O)(=O)c3ccc(C)cc3)CC2)cc1 -1.19%
CCCCOc1ccc(Cl)cc1CSc1n[nH]c(C)n1 -1.27%
CC(NC(=O)c1c(F)cccc1Cl)c1ccc(-n2ccnc2)cc1 (configuration not stated) 2.43%
COc1cnn(-c2ccccc2)c(=O)c1SCc1ccc(Cl)c(Cl)c1 5.77%
Fc1ccccc1NC(=S)N1CCN(C/C=C/c2ccccc2)CC1 0.73%
Cc1ccc(C)c(S(=O)(=O)N/N=C/c2ccc(N(C)C)cc2)c1 -0.72%
c1ccc2c(c1)nc1n2CN(Cc2ccc3c(c2)OCO3)CN1 1.87%
Cc1csc(=O)n1CCC(=O)OCC(=O)NNC(=O)c1ccccc1 -2.48%
COc1ccc(CCn2c(-c3ccccc3)nc3c(c(=O)c4ccccc4n3C)c2=O)cc1 2.88%
COc1ccc(CCn2c(C(C)C)nc3c(c(=O)c4ccccc4n3C)c2=O)cc1 4.88%
Cc1ccc(NC(=O)c2cn(-c3cccc(C)n3)cn2)cc1 3.46%
CC(C)C[C@H](NC(=O)c1nc[nH]c1C(=O)N[C@@H](CC(C)C)C(=O)OC(C)(C)C)C(=O)OC(C)(C)C -5.5%
CC(C)C[C@H](NC(=O)c1nc[nH]c1C(=O)NC1CCN(C(=O)OC(C)(C)C)CC1)C(=O)OC(C)(C)C 0.16%
COc1ccc(Cn2cnc3c4cc(F)ccc4n(C)c3c2=O)cc1 1.16%
Cc1occc1C(=O)Nc1cc(C(C)(C)C)on1 -1.18%
CC(C)(C)c1cc(NC(=O)c2ccco2)no1 2.28%
COc1ccc(N(C(=O)CNC(=O)c2ccco2)C(C(=O)NC2CCCC2)c2cccnc2)cc1 (configuration not stated) -0.22%
NC(=O)c1ccsc1NC(=O)COC(=O)C1CC2CCCC(C1)C2=O (configuration not stated) 1.41%
